Measured values published in article PMC10163288.
A selection follows. How many sequences the whole screen found active is unknown.

B1: il10ra_site1_normal_mot_HHH_b2_08287_af2_000000247_0001_1_16_H_._HHH_b2_07820_0001_0000300057_0000001_0_af2pred_0001 (protein)
chain: SSSSDEEEEEVKELLEEAKRIDDPRERTRVLVEAYALAFELNNPELEELVKEVAIELLERSSSSS
B2: il10ra_site1_sap_19_mot_HHH_b1_04514_000000156_0001_1_18_H_._HHH_b1_01679_0001_0000100001_0000001_0_0001_af2pred_0001 (protein)
chain: SSSSSSEAEKEVAKILIEVLRLNDEEAAERISHLLIRLIVEGDERLIEEIRELFEEVEENSSSSS
B3: il10ra_site1_normal_mot_HHH_b1_05672_af2_000000246_0001_1_19_H_._ems_3hC_444_af2_0001_0000400050_0000001_0 (protein)
chain: SSDLREEFSRVLIRAVRAAARHDEEKAEELVRRAEEIAEELGDEELERYVEIVKNFVESATRSSS
B4: il10ra_site1_sap_24_mot_HHH_b2_00622_af2_000000153_0001_40_57_H_._1ad9cd31332199d645683f25bccb3f2f_0001_af2_0001_0000400010_0000001_0_0001 (protein)
chain: SSSSSDEEAEEQVEELLEEAKRIEDREEVLRLLIEANRIAFRAGNDELQREIWRVAQELSSSSSS
B5: il10ra_site1_sap_19_mot_HHH_b1_01585_000000217_0001_1_18_H_._HHH_b1_05870_af2_0001_0000200018_0000002_0_0001 (protein)
chain: SSSSSRAEKVREILEEVVELQRQGDKEEAERLLEELLEELEELGDVNSLVNVEYLLRAVRKSSSS
B6: il10ra_site1_normal_mot_HHH_b1_01827_000000263_0001_1_19_H_._HHH_b2_07433_0001_0000500029_0000001_0_af2pred_0001 (protein)
chain: SSSSSTEEVERVIKLIRRALEIEDEEERRRLLEEAVELAEEGGNLVLLISARFALEDVEQSSSSS
B7: il10ra_site1_sap_10_mot_HHH_b1_05704_af2_000000048_0001_1_18_H_._HHH_b2_04382_0001_0000100002_0000001_0_0001_af2pred_0001 (protein)
chain: SSSSSEEEERVELALRFVKFLLKAGDPEAARFFVEWALEKAKELGNEELEEEAEELLREARSSSS
B8: il10ra_site1_sap_18_mot_HHH_b2_04327_000000030_0001_41_55_H_._HHH_b2_03484_af2_0001_0000400008_0000001_0_0001_af2pred_0001 (protein)
chain: SSSSSSSEEEELMQLAAEISRHASPEEIRRLFELLVRLYHEGDPELKEELRELIEEIKSSSSSSS
B9: il10ra_site1_normal_mot_HHH_b2_07144_000000289_0001_1_18_H_._HHH_b1_03935_0001_0000100008_0000001_1 (protein)
chain: SSSSSEEAEELYELSREVAHLHREGDEEEAKRLLEEAIELAEELGNFNILFALELLLRQLSSSSS
B10: il10ra_site1_sap_20_mot_HHH_b2_00093_af2_000000025_0001_40_54_H_._HHH_b2_05679_0001_0000100006_0000001_0_0001_af2pred_0001 (protein)
chain: SSSSSIHERDVELALLAARLLAERGDPEAVREALELARRQAESTNNEELEELVEEVERELSSSSS

molecular target: il10ra, Q13651; assay: yeast display titration
Sequence (Q13651 whole entry): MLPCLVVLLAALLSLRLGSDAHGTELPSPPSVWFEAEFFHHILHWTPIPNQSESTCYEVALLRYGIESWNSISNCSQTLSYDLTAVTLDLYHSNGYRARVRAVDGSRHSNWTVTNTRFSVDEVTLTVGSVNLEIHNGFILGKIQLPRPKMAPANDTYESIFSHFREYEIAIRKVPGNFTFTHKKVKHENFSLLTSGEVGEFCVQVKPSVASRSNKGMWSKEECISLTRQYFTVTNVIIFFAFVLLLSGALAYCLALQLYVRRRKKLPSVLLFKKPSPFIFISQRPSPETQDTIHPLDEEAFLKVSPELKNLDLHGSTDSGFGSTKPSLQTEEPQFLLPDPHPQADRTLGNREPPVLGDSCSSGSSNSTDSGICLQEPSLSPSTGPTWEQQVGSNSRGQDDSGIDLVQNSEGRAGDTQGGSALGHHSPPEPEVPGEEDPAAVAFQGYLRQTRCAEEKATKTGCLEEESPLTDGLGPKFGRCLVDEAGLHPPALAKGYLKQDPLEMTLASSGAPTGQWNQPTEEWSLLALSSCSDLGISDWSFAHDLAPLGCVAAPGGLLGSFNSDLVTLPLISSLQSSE

Apparent Kd, inactive:
B1 no binding seen, B2 no binding seen, B3 no binding seen, B4 no binding seen, B5 no binding seen, B6 no binding seen, B7 no binding seen, B8 no binding seen, B9 no binding seen, B10 no binding seen
